An excerpt weighted towards active compounds, which were near 1.3% of everything screened.
MEP2 TOR yeast = alters MEP2-GFP fluorescence in TOR pathway yeast screen; AID 2016; 330,000 tested, 0.51% active; S. cerevisiae MEP2-GFP strain, flow cytometry GFP, 3 h; 100% = DMSO control level; GFP response vs DMSO, % at 10 µM;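 active = GFP response versus DMSO above a set limit, roughly screen mean plus 3 SD, cut at about 180% in these data; inconclusive = fewer than 70 cells counted for a yeast strain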;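 also: median GFP fluorescence of the barcode-gated MEP2-GFP cells per well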
Efflux pump mplx = antifungal efflux pump inhibition, Nile Red retention; S. cerevisiae Candida pump triplex; inhibition, % at 10 µM; 330,000 tested, 0.44% active;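 active = plate passing quality check with inhibition over a set limit, or well fluorescence over plate mean plus 4 SD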;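 also: Nile Red retained in pooled yeast measured as flow cytometry median fluorescence; higher means more Nile Red kept so more efflux inhibition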
CIT2 TOR yeast = modulators of TOR pathway CIT2-GFP in S. cerevisiae; S. cerevisiae CIT2-GFP strain, flow cytometry, 3 h; 100 means same as DMSO wells; GFP response vs DMSO, % at 10 µM; 320,000 tested, 0.065% active;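 active = GFP response relative to DMSO above a set limit, near the screen mean plus 3 SD, cut at about 150% in these data; inconclusive = Fewer than 70 cells measured for a yeast strain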;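 also: ratio of well median GFP fluorescence to mean of DMSO wells on the plate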
RPL19A-GFP yeast = alters RPL19A-GFP fluorescence in TOR pathway yeast screen; S. cerevisiae RPL19A-GFP strain, flow cytometry, 3 h; active compounds read low; percent response vs DMSO, % at 10 µM; 330,000 tested, 0.3% active;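 active = percent response vs DMSO below 50%; inconclusive = fewer than 70 events counted for the yeast strain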;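 also: median channel GFP fluorescence of the barcoded RPL19A-GFP strain; lower means less RPL19A-GFP as with rapamycin TOR inhibition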
LAP4-GFP MLPCN = alters LAP4-GFP fluorescence in TOR pathway yeast screen. S. cerevisiae LAP4-GFP multiplex, flow cytometry GFP, 3 h; median GFP as percent of DMSO wells. GFP response vs DMSO, % at 10 µM. 320,000 tested, 0.34% active;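 active = GFP response vs DMSO above a set limit, about the screen mean plus 3 SD, cut at about 150% in these data; inconclusive = under 70 cell events counted for the yeast strain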
AGP1 TOR yeast = yeast TOR pathway AGP1-GFP modulation; S. cerevisiae AGP1-GFP multiplex flow cytometry, 3 h; GFP as percent of DMSO wells; GFP response vs DMSO, % at 10 µM; 320,000 tested, 0.02% active; AID 2066;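 active = GFP response relative to DMSO above a set limit, near screen average plus 3 SD, cut at about 150% in these data; inconclusive = fewer than 70 cells counted for the yeast strain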;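 also: median GFP channel fluorescence of the gated AGP1 strain per well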
Cmpd fluor yeast = compound fluorescence in yeast efflux pump counter-screen. shares compounds with Efflux pump mplx. S. cerevisiae AD/pABC3, flow cytometry. fluorescence ratio to DMSO, % at 10 µM. 1,700 tested, 4% active;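 active = fluorescence ratio to DMSO above its plate's cutoff, the plate mean ratio plus 5 SD, cut at about 210% in these data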;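 also: unstained yeast with no Nile Red so the signal is compound autofluorescence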
CaMdr1 efflux inh = Candida Mdr1 efflux pump inhibition; inhibition, % at 10 µM; S. cerevisiae AD/CaMDR1, Nile Red efflux, flow cytometry; 1,700 tested, 1% active; shares compounds with Efflux pump mplx; in the data active = inhibition above about 26%;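 also: higher means more Nile Red retained so more efflux inhibition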
Cdr2 pump inh = Candida Cdr2 efflux pump inhibition | shares compounds with Efflux pump mplx | S. cerevisiae AD/CaCDR2, Nile Red retention, flow cytometry | Nile Red retention ratio vs DMSO, % at 10 µM | 1,700 tested, 4% active; in the data active = Nile Red retention ratio vs DMSO above about 190%;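 also: higher ratio means more blocking of Cdr2 efflux of the dye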
Cdr1 pump inh = blocks the Candida albicans Cdr1 efflux pump in yeast | shares compounds with Efflux pump mplx | S. cerevisiae AD/CaCDR1, Nile Red efflux, flow cytometry | inhibition, % at 10 µM | 1,700 tested, 1% active;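 active = inhibition above the screen-wide mean plus twice its standard deviation, cut at about 32% in these data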
Large screens that a line does not name were inactive (follow-up assays come after a bar, where shown).

CC(C)NC(=O)N(C)C[C@H]1Oc2c(NC(=O)Nc3ccc4c(c3)OCO4)cccc2C(=O)N([C@H](C)CO)C[C@@H]1C	none | Cmpd fluor yeast inactive | CaMdr1 efflux inh inactive | Cdr2 pump inh inactive | Cdr1 pump inh inactive
Cc1ccc2nc(SCCCCOc3ccccc3)[nH]c2c1	none
COc1cccc(C(C(=O)NC(C)(C)C)N(C(=O)CCC(=O)Nc2cc(C)on2)C(C)(C)C)c1OC (configuration not stated)	none | Cmpd fluor yeast inactive | CaMdr1 efflux inh inactive | Cdr2 pump inh inactive | Cdr1 pump inh inactive
CCCCCCCCCCCCCCCC[N+](C)(C)CCN(Cc1ccc(OC)cc1)c1ncccn1	Efflux pump mplx 2.4, CIT2 TOR yeast inconclusive, AGP1 TOR yeast inconclusive | Cmpd fluor yeast inactive | CaMdr1 efflux inh inactive | Cdr2 pump inh inactive | Cdr1 pump inh inactive
O=Cc1ccc(-n2cncn2)cc1	Efflux pump mplx 1.0 | Cmpd fluor yeast inactive | CaMdr1 efflux inh inactive | Cdr2 pump inh inactive | Cdr1 pump inh inactive
Cc1cc(C)c2c(N)c(C(=O)NN3CC(=O)N(c4ccccc4F)CC3=O)sc2n1	Efflux pump mplx 0.8 | Cmpd fluor yeast inactive | CaMdr1 efflux inh inactive | Cdr2 pump inh inactive | Cdr1 pump inh inactive
CC(C)n1cc(/C=C/c2cc[n+](C)cc2)c2ccccc21	none (no result: MEP2 TOR yeast, Efflux pump mplx, CIT2 TOR yeast, RPL19A-GFP yeast, LAP4-GFP MLPCN, AGP1 TOR yeast) | Cmpd fluor yeast 472 | CaMdr1 efflux inh inactive | Cdr2 pump inh inactive | Cdr1 pump inh inactive
O=C(CCSc1nc(-c2ccco2)cc(C(F)(F)F)n1)N1CCN(c2ccccc2)CC1	Efflux pump mplx 0.5 | Cmpd fluor yeast inactive | CaMdr1 efflux inh inactive | Cdr2 pump inh inactive | Cdr1 pump inh inactive
O=C(NCc1ccccc1)c1cc2ccc(O)cc2oc1=O	none
C[C@H]1CN([C@@H](C)CO)C(=O)c2cc(NC(=O)Nc3cccc4ccccc34)ccc2O[C@@H]1CN(C)Cc1ccc(-c2ccccc2)cc1	Efflux pump mplx 1.8 | Cmpd fluor yeast inactive | CaMdr1 efflux inh inactive | Cdr2 pump inh 188 | Cdr1 pump inh inactive
CC12CCC(=O)N1C(C(=O)Nc1ccccc1F)CS2 (configuration not stated)	none
O=C(c1ccoc1)N1CCC2(CC1)Oc1ccc(Cl)cc1C(=O)C21CC(c2ccc(Cl)cc2)=NO1 (configuration not stated)	none | Cmpd fluor yeast inactive | CaMdr1 efflux inh inactive | Cdr2 pump inh inactive | Cdr1 pump inh inactive
O=C(c1ccoc1)N1CCC2(CC1)Oc1ccc(F)cc1C(=O)C21CC(c2ccc(Cl)cc2)=NO1 (configuration not stated)	Efflux pump mplx 5.5 | Cmpd fluor yeast inactive | CaMdr1 efflux inh inactive | Cdr2 pump inh inactive | Cdr1 pump inh 53
Cc1cccn2c(=O)c3cc(C(=O)NC4CCCCC4)c(=N)n(CCN4CCOCC4)c3nc12	none
Cc1cc(N/N=C/c2ccccc2[N+](=O)[O-])nc(-n2nc(C)cc2C)n1	Efflux pump mplx 0.8 | Cmpd fluor yeast inactive | CaMdr1 efflux inh inactive | Cdr2 pump inh inactive | Cdr1 pump inh inactive
Cc1cccc(C(=O)O)c1NC(=O)Cc1cccc2ccccc12	none
COc1cc2sc(-c3ccccc3OC)c(-c3ccc(OCCN4CCOCC4)cc3)c2cc1OC	none (no result: MEP2 TOR yeast, CIT2 TOR yeast, RPL19A-GFP yeast, LAP4-GFP MLPCN, AGP1 TOR yeast) | Cmpd fluor yeast inactive | CaMdr1 efflux inh inactive | Cdr2 pump inh inactive | Cdr1 pump inh inactive
Cc1ccccc1N(C(=O)CCCC(=O)Nc1ccccn1)C(C(=O)NC1CCCC1)c1ccc(O)cc1 (configuration not stated)	none
COc1ccc2c(-c3ccc(OCCN4CCCCC4)cc3)c(-c3ccccc3OC)sc2c1	none (no result: MEP2 TOR yeast, CIT2 TOR yeast, RPL19A-GFP yeast, LAP4-GFP MLPCN, AGP1 TOR yeast) | Cmpd fluor yeast inactive | CaMdr1 efflux inh inactive | Cdr2 pump inh inactive | Cdr1 pump inh inactive
CCN1CCN(Cc2c(O)ccc3c2O/C(=C\C=C\c2ccccc2OC)C3=O)CC1	Efflux pump mplx 24 | Cmpd fluor yeast inactive | CaMdr1 efflux inh inactive | Cdr2 pump inh inactive | Cdr1 pump inh inactive
Oc1ccc(CCNc2ncnc3ccc(Cl)cc23)cc1	Efflux pump mplx 1.0 | Cmpd fluor yeast inactive | CaMdr1 efflux inh inactive | Cdr2 pump inh inactive | Cdr1 pump inh inactive
COc1ccc2cc(-c3ccccc3F)ncc2c1	none
COCCn1nnnc1C(c1ccccc1)N1CCN(C(=O)c2ccco2)CC1 (configuration not stated)	none
Cc1ccc(-c2cc(C(=O)NCCc3ccc(S(N)(=O)=O)cc3)c3ccccc3n2)cc1	none
C=CCNC(=O)C(C)Sc1ccc(Cl)cc1 (configuration not stated)	none
c1ccc2c(c1)Cc1cc(CN3CCOCC3)ccc1-2	Efflux pump mplx 5.9 | Cmpd fluor yeast inactive | CaMdr1 efflux inh inactive | Cdr2 pump inh inactive | Cdr1 pump inh inactive
COC(=O)c1cc(OC)nc2c1c(=O)n(C)c(=O)n2C	Efflux pump mplx 9.6 | Cmpd fluor yeast inactive | CaMdr1 efflux inh inactive | Cdr2 pump inh inactive | Cdr1 pump inh inactive
C[C@@H]1CN([C@H](C)CO)C(=O)c2cc(NC(=O)Nc3cccc4ccccc34)ccc2O[C@H]1CN(C)Cc1ccc(C(F)(F)F)cc1	none
O=C(NN1CCOCC1)c1cn(-c2ccccc2)nc1-c1cccs1	none
O=C(C1CCCO1)N1CCN(C(=S)Nc2ccc(F)cc2)CC1 (configuration not stated)	Efflux pump mplx 2.5 | Cmpd fluor yeast inactive | CaMdr1 efflux inh inactive | Cdr2 pump inh inactive | Cdr1 pump inh inactive
C=CCn1cc(/C=C/c2cc[n+](C)cc2)c2ccccc21	none | Cmpd fluor yeast 289 | CaMdr1 efflux inh inactive | Cdr2 pump inh inactive | Cdr1 pump inh inactive
O=C(CN(C(=O)CNC(=O)c1cccs1)c1ccccc1F)NC1CCCC1	none
CCCOC(=O)c1cccc(NC(=O)COc2ccc([N+](=O)[O-])cc2)c1	Efflux pump mplx 2.1 | Cmpd fluor yeast inactive | CaMdr1 efflux inh inactive | Cdr2 pump inh inactive | Cdr1 pump inh inactive
CC(Oc1ccc([N+](=O)[O-])cc1Cl)C(=O)Nc1ccc(C(N)=O)cc1 (configuration not stated)	Efflux pump mplx 2.3 | Cmpd fluor yeast inactive | CaMdr1 efflux inh inactive | Cdr2 pump inh inactive | Cdr1 pump inh inactive
COC/C=C/C1=CC2=CC(=O)C(C)(OC(=O)c3cnc4ccccc4n3)C(=O)C2=CN1CC(C)C (configuration not stated)	Efflux pump mplx 0.9 | Cmpd fluor yeast inactive | CaMdr1 efflux inh inactive | Cdr2 pump inh inactive | Cdr1 pump inh inactive
COc1ccccc1N=Nc1c(O)[nH]c2ccc(Br)cc12	Efflux pump mplx 0.4 (no result: LAP4-GFP MLPCN) | Cmpd fluor yeast inactive | CaMdr1 efflux inh inactive | Cdr2 pump inh inactive | Cdr1 pump inh inactive
CCCCOC(=O)c1ccc(NC(C)=O)cc1	Efflux pump mplx 0.6 | Cmpd fluor yeast inactive | CaMdr1 efflux inh inactive | Cdr2 pump inh inactive | Cdr1 pump inh inactive
Cc1ccc(C(=O)NCC(=O)OCC(=O)c2ccccc2)s1	none
Cc1cc(-c2nnc(SCC(=O)Nc3ccccc3C)n2N)n[nH]1	none

High-throughput results: PubChem, NMMLSC
